Lamin A splicing: qHTS Assay for Modulators of Lamin A Splicing; HeLa LMNA splicing GFP/RFP minigene ratio, 48 h; AID 1487, 2009; actives 0.01% (n = 200,000); Potency, µM (doses to about 46.1 µM), most hits filed as inhibitors; active means well fitted inhibition curve with a large enough effect in the signal ratio, with a control signal flat, not every such curve was filed as active; inconclusive means small, poorly fitted or top-dose-only effect, or effect the other way, or a change in a side signal; the % refers to the signal ratio
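S3 HeLa stable clones carrying a lamin A-EGFP splicing minigene plus DsRed2 were seeded at 600 cells/well in Opti-MEM with 2% FBS, pin-dosed and incubated 48 h at 37°C. Acumen cytometry (488 nm) gave the GFP/RFP total-intensity ratio.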
HTT aggregate: qHTS Multiplex Assay to Identify Dual Action Probes in a Cell Model of Huntington: Aggregate Formation (GFP). AID 1688, 2009. actives 1.1% (n = 220,000). Potency, µM (series often up to 46.1 µM), usual class: inhibitors. PC12 HttQ103-GFP aggregates, Acumen cytometry, 40 h; active means well fitted curve in the direction sought with a large enough effect; inconclusive means small, poorly fitted or top-dose-only effect, or another doubt; inactive means no such curve, though single readings can be large; an effect the other way counts as inactive or inconclusive; further: nearly all actives have a fitted effect of over 60% in size
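Inducible Q103 Huntingtin exon 1–GFP PC12 line, 1500 cells/well in phenol red free DMEM with 5% equine and 5% calf serum. Tebufenozide 100 nM induced expression; compounds titrated; aggregates quantified by cytometry.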
HTT ATP protect: qHTS Multiplex Assay to Identify Dual Action Probes in a Cell Model of Huntington: Cytoprotection (ATP); PC12 HTT-Q103 induced, cytoprotection, ATP luminescence, 40 h; Potency, µM (top dose mostly 56.4 µM), most hits filed as activators; actives 0.14% (n = 230,000); active means well fitted curve in the direction sought with a large enough effect; inconclusive means small, poorly fitted or top-dose-only effect, or another doubt; inactive means no such curve, though single readings can be large; an effect the other way counts as inactive or inconclusive; further: nearly all actives have a fitted effect of over 45% in size
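Stable PC12 Q103-GFP cells in serum-supplemented, phenol red-free DMEM; induction by tebufenozide at 100 nM final; compound dose series; cell viability quantified luminescently from ATP.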
ALDH1A1 block: qHTS Assay for Inhibitors of Aldehyde Dehydrogenase 1 (ALDH1A1); Aldehyde dehydrogenase 1A1 (Homo sapiens), P00352; Purified ALDH1A1, NADH fluorescence, propionaldehyde substrate; Potency, µM (highest dose often 75.3 µM), hits mostly inhibitors; actives 7.3% (n = 220,000); AID 1030, 2008
JMJD2E inh: qHTS Assay for Inhibitors of Human Jumonji Domain Containing 2E (JMJD2E). Lysine-specific demethylase 4E (Homo sapiens), B2RXH2. JMJD2E catalytic domain, FDH-coupled NADH fluorescence (FDH is formaldehyde dehydrogenase). Potency, µM (series often up to 57.1 µM), hits mostly inhibitors. actives 1.6% (n = 230,000). AID 2147, 2009; further: nearly all actives have a fitted effect of over 50% in size
Target sequence (B2RXH2 1-337 limits assumed): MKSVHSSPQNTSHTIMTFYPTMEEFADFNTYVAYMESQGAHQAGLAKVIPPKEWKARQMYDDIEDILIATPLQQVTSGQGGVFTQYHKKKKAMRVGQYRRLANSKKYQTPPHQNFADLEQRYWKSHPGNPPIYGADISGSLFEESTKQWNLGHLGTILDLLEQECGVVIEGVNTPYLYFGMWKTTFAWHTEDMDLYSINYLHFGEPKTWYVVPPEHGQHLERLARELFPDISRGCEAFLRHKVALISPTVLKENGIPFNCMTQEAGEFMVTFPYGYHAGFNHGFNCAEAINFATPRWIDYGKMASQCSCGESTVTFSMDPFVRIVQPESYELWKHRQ
HPGD inh: qHTS Assay for Inhibitors of HPGD (15-Hydroxyprostaglandin Dehydrogenase). 15-hydroxyprostaglandin dehydrogenase [NAD(+)] (Homo sapiens), P15428. purified HPGD, NADH fluorescence kinetic, PGE2 substrate. Potency, µM, most hits filed as inhibitors. actives 4.3% (n = 150,000). AID 894, 2007
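NADH formation kinetics: reaction with 30 uM PGE2 and 1 mM NAD+ (final), 20 nM enzyme, Tris-HCl pH 8 with Tween 20, after 15 min compound preincubation at room temperature. Fluorescence change, last versus first of five reads.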
Each line names hits and unclear results; the compound was inactive in the other large screens. A selection: hits, their analogues and other compounds. The true share with any hit is near 9.2%. Unless noted, the call rests on the fitted dose curve; in most records, active means well fitted inhibition curve with a large enough effect (not every such curve was filed as active); inconclusive means small, poorly fitted or top-dose-only effect, or another doubt; inactive means no such curve, though single readings can be large or run the other way.

O=C(Cn1cnc2c(nnn2Cc2ccc(Cl)cc2)c1=O)OCc1ccccc1	ALDH1A1 block 12.6µM, HPGD inh 12.6µM
CC(C)(C)c1ccc(Cn2nnc3c(=O)[nH]c(C4CCN(C(=O)Cc5cccs5)CC4)nc32)cc1	Lamin A splicing inconclusive, HTT aggregate 13µM
Cc1cnc(C(=O)O)c[n+]1[O-]	none (no result: Lamin A splicing, ALDH1A1 block, JMJD2E inh, HPGD inh)
CCCNC(=O)c1ccc(SC)cc1OC	ALDH1A1 block inconclusive, HPGD inh 25µM
CC(OC(=O)Cc1coc2cc3c(cc12)CCC3)C(=O)NCc1ccc2c(c1)OCO2 (centres undefined)	none
COc1cc(OC)c(C#N)c(S(=O)Cc2ccccc2)c1 (centres undefined)	ALDH1A1 block 14.1µM
Cc1noc(/C=C/c2nn(C)cc2Cl)c1[N+](=O)[O-]	ALDH1A1 block 8.91µM (no result: Lamin A splicing, HPGD inh)
Cc1ccc(NC(=O)C(Nc2ccccc2)c2ccccc2)cc1 (centres undefined)	none
CCOC(=O)NC(NC(=S)Nc1ccc(OC)cc1)C(Cl)(Cl)Cl (centres undefined)	none
Cc1nn(-c2ccccc2)c(C)c1C(=O)OCC(=O)NC12CC3CC(CC(C3)C1)C2	HTT aggregate inconclusive, ALDH1A1 block 8.9µM
COc1ccc(/C=C2\SC(=O)NC2=S)cc1OC	Lamin A splicing inconclusive, ALDH1A1 block 18µM, HPGD inh 16µM
CCOC(=O)c1ccc(CN(Cc2ccc(Cl)cc2Cl)S(=O)(=O)c2cccc(Cl)c2)cc1	none (no result: HTT aggregate, HTT ATP protect, ALDH1A1 block, JMJD2E inh, HPGD inh)
O=C(NC1CCCC1)c1cnc2n(c1=O)CCS2	ALDH1A1 block inconclusive, HPGD inh 35µM
CC(Oc1ccc(Br)cc1)C(=O)NCc1cccnc1 (centres undefined)	none (no result: Lamin A splicing, HTT aggregate, HTT ATP protect, JMJD2E inh)
COc1ccc(C(=O)COc2ncnc3cc(Cl)ccc23)cc1	none (no result: Lamin A splicing, ALDH1A1 block, HPGD inh)
CN(Cc1ccccc1)C1CC(=O)N(c2ccc(C(=O)O)cc2)C1=O (centres undefined)	ALDH1A1 block 28µM
COC(=O)NC(c1cccs1)C(C(C)=O)C(=O)OC (centres undefined)	HTT ATP protect inconclusive (no result: Lamin A splicing, HTT aggregate, JMJD2E inh, HPGD inh)
COC(=O)c1ccc(C(NC(=O)OCc2ccccc2)/C(=C/[C@@H](C)C(=O)NCc2ccc(OC)c(OC)c2)c2cccnc2)cc1 (some centres undefined)	none (no result: Lamin A splicing, HTT aggregate)
O=C(/C=C/c1ccc(N2CCCCC2)c([N+](=O)[O-])c1)c1ccc(S(=O)(=O)N2CCCC2)cc1	ALDH1A1 block 4.47µM
O=C(NN=C1CCCCCC1)c1cn(-c2ccccc2)nc1-c1ccccc1	ALDH1A1 block 3.55µM
COc1ccc2c(c1)C(=O)[C@@H](OC(=O)N[C@H]1CCCc3ccccc31)[C@H](c1ccc(OC)c(Br)c1)O2	ALDH1A1 block 13µM (no result: Lamin A splicing, HTT aggregate)
COc1ccc(N2C(=O)CC(Sc3nnnn3-c3ccc(F)cc3)C2=O)cc1 (centres undefined)	Lamin A splicing inconclusive, ALDH1A1 block 2.5µM (no result: HPGD inh)
Cc1cc(C)cc(-n2nnnc2SCC(=O)Nc2cccc(NC(=O)c3ccco3)c2)c1	Lamin A splicing inconclusive, ALDH1A1 block inconclusive
CCN(CC)S(=O)(=O)c1ccc(C(=O)NCc2ccc(C)cc2)cc1	ALDH1A1 block 10µM
CCn1cc[n+](C)c1P(c1ccccc1)c1ccccc1	Lamin A splicing inconclusive, HTT aggregate inconclusive, HPGD inh 25µM

From PubChem
